Our source for the outcome and Potency values is PubChem BioAssay (NCATS).

Each structure is given as a SMILES string. Records with an inconclusive call do not appear. Activity calls are given as the source filed them. Calls follow the shape of the dose curve; as a rule, active = well fitted cell-killing curve with a large enough effect; inconclusive = small, poorly fitted or top-dose-only effect; inactive = flat fitted curve, though single readings scatter.

The nature of experiment [1]: Cell Viability - LYMP2-009 (AID 968). Also: series mostly up to about 92 µM; nearly all actives have a fitted effect of over 55% in size.
Experiment [2] in a line: Cell Viability - LYMP2-011 (AID 969). Also: nearly all actives have a fitted effect of over 60% in size. The gist of the method:
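Human lymphoblastoid cells (2500/well) were plated in complete medium, preincubated 5 hr at 37 C, then exposed to compounds for 24 hr at 37 C. Intracellular ATP was read by CellTiter-Glo luminescence, and AC50 came from Hill-equation concentration-response fits.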

Experiment [3] can be described thus: Cell Viability - LYMP2-013 (AID 970). Also: series mostly up to about 92 µM; nearly all actives have a fitted effect of over 55% in size. The gist of the method: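 Human lymphoblastoid cells, 2500/well, were preincubated 5 hr at 37 C, then treated with compounds for 24 hr at 37 C in complete medium. Intracellular ATP was read by CellTiter-Glo luminescence; AC50 from Hill-equation fits of concentration-response data.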
The nature of experiment [4]: Cell Viability - LYMP2-015 (AID 971). Also: nearly all actives have a fitted effect of over 55% in size. In outline:
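Human lymphoblastoid cells (2500/well) in complete medium were preincubated 5 hr at 37 C, then compound-treated 24 hr at 37 C. Intracellular ATP was read by CellTiter-Glo luminescence after 30 min at room temperature; AC50 came from Hill-equation concentration-response fits.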

The nature of experiment [5]: Cell Viability - LYMP2-017 (AID 972). Also: series mostly up to about 92 µM; nearly all actives have a fitted effect of over 55% in size. In outline:
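Human lymphoblastoid cells (2500/well) were seeded in complete medium, held 5 hr at 37 C, then exposed to compounds for 24 hr at 37 C. Intracellular ATP was read by CellTiter-Glo luminescence after 30 min at room temperature, with AC50 values from Hill-equation fits.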

The nature of experiment [6]: Cell Viability - LYMP2-019 (AID 973). Also: nearly all actives have a fitted effect of over 55% in size. In outline: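 Human lymphoblastoid cells were seeded at 2500 cells/well, preincubated 5 hr at 37 C, then exposed to compounds for 24 hr at 37 C in complete medium. Intracellular ATP was measured by CellTiter-Glo luminescence; AC50 from Hill fits.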
Experiment [7] is described as follows: Cell Viability - LYMP2-021 (AID 974). In outline: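 Human lymphoblastoid cells (2500/well) were preincubated 5 hr at 37 C, then exposed to compounds for 24 hr at 37 C in complete medium. Intracellular ATP was read by CellTiter-Glo luminescence; AC50 came from Hill-equation fits of concentration-response data.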
Experiment [8] is described as follows: Cell Viability - LYMP2-023 (AID 975). In outline: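 Human lymphoblastoid cells (2500/well) were preincubated 5 hr at 37 C, then exposed to compounds for 24 hr at 37 C in complete medium. Cellular ATP was read by CellTiter-Glo luminescence, and AC50 came from Hill-equation fits.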
Experiment [9] can be described thus: Cell Viability - LYMP2-025 (AID 976). Also: series mostly up to about 92 µM. In outline: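 Human lymphoblastoid LYMP2-025 cells (2500/well) were pre-incubated 5 hr at 37 C, then treated with compounds for 24 hr at 37 C in complete medium. Viability was read as intracellular ATP by CellTiter-Glo luminescence; AC50 from Hill fits.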
A short description of experiment [10]: Cell Viability - LYMP2-002 (AID 977).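 Also: series mostly up to about 92 µM; compound exposure lasted 24 h at 37 °C.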 In outline:
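Cytotoxicity is scored as concentration-dependent loss of cellular ATP in a human lymphoblastoid line after 24 hr compound treatment at 37 C. AC50 is obtained by modelling concentration-response data with the Hill equation.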

Experiment [11] can be described thus: Cell Viability - LYMP2-006 (AID 978). Also: series mostly up to about 92 µM; nearly all actives have a fitted effect of over 60% in size. In outline:
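Human lymphoblastoid cells (LYMP2-006), 2500/well in complete medium, were treated with compound for 24 hr at 37 C. Cellular ATP was read by CellTiter-Glo luminescence after 30 min, and AC50 values came from Hill-equation fits of concentration-response data.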

Experiment [12] can be described thus: Cell Viability - LYMP2-007 (AID 979).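 Also: cells exposed to compound for 24 h before reading; nearly all actives have a fitted effect of over 60% in size.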 The gist of the method: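 Human lymphoblastoid cells (2500/well) were plated in complete medium, incubated 5 hr at 37 C, then exposed to compounds for 24 hr at 37 C. Intracellular ATP was read by CellTiter-Glo luminescence after 30 min at room temperature; AC50 from Hill fits.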
Experiment [13] can be described thus: Cell Viability - LYMP2-008 (AID 980). Also: nearly all actives have a fitted effect of over 60% in size. In outline:
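Human lymphoblastoid cells (2500/well) were plated, held 5 hr at 37 C, then exposed to compounds for 24 hr at 37 C in complete medium. Intracellular ATP was read by CellTiter-Glo luminescence; AC50 from Hill-fitted concentration-response.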

The nature of experiment [14]: Cell Viability - LYMP2-010 (AID 981). Also: nearly all actives have a fitted effect of over 55% in size. Also: potency is read from the fitted curve at half-maximal effect. In outline:
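Human lymphoblastoid LYMP2-010 cells (2500/well) were preincubated 5 hr at 37 C, then exposed to compounds for 24 hr at 37 C in complete medium. Intracellular ATP was measured by CellTiter-Glo luminescence after 30 min at room temperature; AC50 from Hill-fitted concentration-response.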

A short description of experiment [15]: Cell Viability - LYMP2-012 (AID 982).
Experiment [16] can be described thus: Cell Viability - LYMP2-014 (AID 983). Also: series mostly up to about 92 µM; nearly all actives have a fitted effect of over 50% in size. In outline: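 Human lymphoblastoid cells (2500/well) were pre-incubated 5 hr at 37 C, then exposed to compounds in complete medium for 24 hr at 37 C. Intracellular ATP was read by CellTiter-Glo luminescence after 30 min at room temperature; AC50 from Hill fits.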
A short description of experiment [17]: Cell Viability - LYMP2-016 (AID 984). Also: nearly all actives have a fitted effect of over 55% in size. In outline:
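Human lymphoblastoid LYMP2-016 cells, 2500 per well, treated with compounds for 24 h at 37 C. Viability read as intracellular ATP by CellTiter-Glo luminescence after 30 min at room temperature; AC50 from Hill fits of concentration-response.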

The nature of experiment [18]: Cell Viability - LYMP2-018 (AID 985).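 Also: compound exposure lasted 24 hr at 37 °C; nearly all actives have a fitted effect of over 50% in size.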 Also: potency is read from the fitted curve at half-maximal effect. The gist of the method:
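Human lymphoblastoid cells (2500/well) were pre-incubated 5 hr at 37 C, then exposed to compounds for 24 hr at 37 C in complete medium. Viability was read as intracellular ATP by CellTiter-Glo luminescence; AC50 values came from Hill-equation fits.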

Experiment [19] is described as follows: Cell Viability - LYMP2-020 (AID 986). In outline:
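Human lymphoblastoid cells, 2500/well, were pre-incubated 5 hr at 37 C, then exposed to compounds for 24 hr at 37 C in complete medium. Intracellular ATP was read by CellTiter-Glo luminescence, and AC50 was derived by Hill fitting of concentration-response data.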

The nature of experiment [20]: Cell Viability - LYMP2-022 (AID 987). Also: nearly all actives have a fitted effect of over 55% in size. Also: potency is read from the fitted curve at half-maximal effect. In outline:
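Human lymphoblastoid cells, 2500/well, preincubated 5 hr at 37 C, then exposed to compounds over a concentration range for 24 hr at 37 C in complete medium. Viability read as intracellular ATP by CellTiter-Glo luminescence after 30 min at room temperature; AC50 from Hill fits.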

As to `COP(=S)(OC)Oc1ccc(SC)c(C)c1`, the outcome in experiment [1], in experiment [2], in experiment [3], in experiment [4], in experiment [5] and in experiment [6] was inactive. For the same molecule, the outcome in experiment [7], in experiment [8], in experiment [9], in experiment [10], in experiment [11] and in experiment [12] was inactive. Besides, the result in [13], in experiment [15], in experiment [16], in experiment [17] and in experiment [19] was inactive. For the same molecule, the Potency result in experiment [14], in experiment [18] and in experiment [20] was “inactive” each time.
Regarding `O=C(O)CCCc1ccc(N(CCCl)CCCl)cc1`, the molecule was classed as inactive in experiment [6], in [8], in experiment [9], in experiment [10] and in experiment [11]. Further, the values for the Potency in experiment [14], in experiment [18] and in experiment [20] were 31.6 µM (active), 31.6 µM (active) and 39.8 µM (active), respectively.
Regarding `O=P1(N(CCCl)CCCl)NCCCO1` (stereo not given), the molecule was classed as inactive in [1], in experiment [2], in experiment [3], in [4], in [5] and in experiment [6]. For the same molecule, the call in [7], in experiment [8], in experiment [9], in [10], in experiment [11] and in experiment [12] was inactive. Moreover, the molecule was classed as inactive in experiment [13], in [15], in experiment [16], in [17] and in experiment [19]. Also, the Potency result in experiment [14], in experiment [18] and in [20] was “inactive” in each case.
For `C[C@]12CCC(=O)C=C1CC[C@@H]1[C@@H]2CC[C@]2(C)C(=O)CC[C@@H]12`, the outcome in experiment [1], in experiment [2], in [3], in [4], in experiment [5] and in experiment [6] was inactive. Moreover, the outcome in [7], in [8], in experiment [9], in experiment [10], in experiment [11] and in experiment [12] was inactive. For the same molecule, the call in experiment [13], in experiment [15], in experiment [16], in [17] and in [19] was inactive. Also, the Potency result in experiment [14], in [18] and in experiment [20] was “inactive” throughout.
For the molecule `COC(=O)C(c1ccccc1)C1CCCCN1` (stereo not given), the result in [1], in [2], in experiment [3], in experiment [5], in experiment [6] and in experiment [7] was inactive. For the same molecule, the result in experiment [8], in [9], in [10], in experiment [11], in experiment [12] and in [13] was inactive. For the same molecule, the molecule was classed as inactive in [15], in experiment [16], in [17] and in [19]. Besides, the Potency result in experiment [14] and in experiment [18] was “inactive” in each case.
Take `CCOC(=O)CC(SP(=S)(OC)OC)C(=O)OCC` (stereo not given): the molecule was classed as inactive in experiment [1], in experiment [2], in experiment [3], in [4], in experiment [5] and in [6]. Besides, the molecule was called inactive in [7], in experiment [8], in [9], in [10], in experiment [11] and in experiment [12]. Also, the molecule was classed as inactive in experiment [13], in experiment [15], in experiment [16], in experiment [17] and in [19]. Besides, the Potency result in [14], in [18] and in experiment [20] was “inactive” in each case.
On to `CCCC(C)(COC(N)=O)COC(N)=O`, for which the outcome in experiment [1], in [2], in experiment [3], in experiment [4], in experiment [5] and in experiment [6] was inactive. Besides, the molecule was called inactive in [7], in experiment [8], in [9], in experiment [10], in [11] and in experiment [12]. Further, the outcome in [13], in [15], in experiment [16], in experiment [17] and in experiment [19] was inactive. Further, the Potency entry in experiment [14], in experiment [18] and in experiment [20] was “inactive” throughout.
`COc1cc(OC)c(OC)cc1C=O`: the call in experiment [1], in experiment [2], in experiment [3], in [4], in [5] and in [6] was inactive. For the same molecule, the molecule was called inactive in experiment [7], in [8], in experiment [9], in experiment [10], in experiment [11] and in experiment [12]. Besides, the molecule was classed as inactive in experiment [13], in [15], in [16], in experiment [17] and in experiment [19]. Besides, the Potency entry in [14], in [18] and in [20] was “inactive” throughout.
In the case of `C[C@]1(O)CC[C@H]2[C@@H]3CCC4=CC(=O)CC[C@]4(C)[C@@]3(F)[C@@H](O)C[C@@]21C`, the call in experiment [1], in experiment [2], in experiment [3], in [4], in experiment [5] and in experiment [6] was inactive. The outcome in experiment [7], in experiment [8], in experiment [9], in [10], in [11] and in [12] was inactive. The molecule was called inactive in experiment [13], in experiment [15], in experiment [16], in [17] and in experiment [19]. For the same molecule, the Potency result in experiment [14], in [18] and in experiment [20] was “inactive” throughout.
For `CC(C)c1cccc(C(C)C)c1O`, the molecule was classed as inactive in experiment [1], in [2], in experiment [3], in experiment [4], in [5] and in experiment [6]. Besides, the outcome in [7], in experiment [8], in experiment [10], in experiment [11], in experiment [12] and in experiment [13] was inactive. In addition, the molecule was called inactive in experiment [15], in experiment [16], in experiment [17] and in experiment [19]. The Potency result in experiment [14], in [18] and in experiment [20] was “inactive” in each case.
